Results as given in PubChem BioAssay AID1508600 (Functional Genomics Laboratory (NCATS/FGL), 2020).
About 3,700 (7%) of roughly 53,000 sequences were called active. Many of the other results were omitted from the sample, so actives are more common in it than they were. A number with no mark means an inactive call.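 Rule for the calls: active = gene knockdowns whose robust z-score for IL-1 alpha signal is at least 2 or at most -2, so actives lie on both sides; inactive = the rest.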

test: Components of the Cytosolic LPS Sensing Pathway: Gene Identification via Genome-wide siRNA Screen; settings: RAW264.7 macrophages, IL-1a HTRF, actives lie on both sides, screened at 100 nM (by protocol), cells primed 5 h with Pam3CSK4 first;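 note: robust z of the log signal after scaling to non-targeting control siRNA wells of the plate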
In short: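 Read-out: IL-1a HTRF on supernatant, divided by plate negative-control median ×100, log-transformed and converted to robust z-score. Cells were RAW264.7 given 100 nM siRNA, Pam3CSK4-primed 5 hours, then LipidA-transfected 24 hour.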

Sequence | z-score
GGGAUUAUACUAAUCCAACTT against Wdr45 | 1.24
GGCUUUCAAGAGCAAUCCCTT against Man2b2 | -2.21 (active)
GGUGCCAUUGAUUCUGUAGTT against Smim10l2a | -0.807
GCACAACGACCUUUCCAGGTT against Chst12 | -0.561
CCAUCCCAUAUGUUCCGGUTT against Ptms | 0.94
GCAUGAUCAAAUUGUAUCUTT against Nde1 | -2.21 (active)
CCCACUGGUUUGUUUAAACTT against Hbegf | 0.555
GCAAGAGCUGAGUACUCUGTT against Ahsp | -0.522
GGUGAACGAUGUCAACUUUTT against Dvl1 | -0.545
GCUAGCUGUUGUAAAAGAATT against Gm4841 | -0.507
GGACAUUGUCUACAAGUUGTT against Pcgf2 | 1.12
GGAAAACACGAGUUUCCCUTT against Arrdc4 | 1.56
GGGUUAUAGGUGUGUGUGCTT against Gemin6 | -0.389
GCAGAAACGAUUGUACCAUTT against Ar | 1.37
GGGCAUCAGCAUUUGGUCATT against Med1 | 0.698
GCAACAACCACCAAAUCUATT against Prol1 | -1.53
GGAGGAAAACAAACCACAGTT against Tpbpa | 0.0817
GCAGAGUUACAAGCUUUUATT against Diaph3 | -4.98 (active)
CGAGUGUGAGCUACAGCGUTT against Agrn | 2.74 (active)
GGGUUCGAGGAAAAGGAAGTT against Acsf3 | 0.65
GGGACUUUGGGCUAAAUAGTT against Tspan1 | -1.32
GGAGCAUUUUCCAGUUGAGTT against Mrps35 | 2.41 (active)
GGAAAUCGAAUGAAUAACCTT against Klf12 | 3.45 (active)

Sequence | z-score
GGAAGAAGAAAGUGUUAAATT against Ythdf2 | -0.337
CCAGUUCGAUGUGGUAAUATT against St3gal5 | 1.11
GGAACAACUGAAAAUGAAGTT against Ppp1r21 | -1.21
GGAAAUGGAGAAAUAUGCATT against Plod3 | -0.167
GGGAAACACCUGGGUGCUUTT against Ctrl | -1.07
GGUUAUAGGAAGGAAUUGCTT against Krt90 | 2.58 (active)
CCUGCCUAGAUGUUUCAGCTT against Ifna13 | -0.196
GGGUGAAAUCUAUCUCCAUTT against Agfg1 | -1.85
GAGGUCAUUAUACCAUUGGTT against Tuba3b | 0.554
GGAGUUCGACAUUAGCGGATT against Ehf | 0.0965
GGUCGAUUUGUCCUUGUGCTT against Rassf7 | -2.04 (active)
GGUCAUUCAGUGGUGCACCTT against Skp1 | -0.00227
GGAUUGAAACAGAUGAGAGTT against Gtf2e1 | 0.833
CGCAGACAAGAAAUGAAGGTT against Hnf4aos | -1.98
CGCCUCAUCAUCUCGAUUCTT against Cnga3 | -1.63
GCGGCAUGGACUUAGUAAATT against Fbxo5 | 3.11 (active)
GAUGCCCAAUGUGCAAAUGTT against Defa-rs12 | 1.06
GGAAGAGGUUAGCAAGCAUTT against Iws1 | 2.27 (active)
CCAUGUGCUGUGCACUACGTT against Chst14 | 0.358
GUUGCCAGAUUUGGAUAUUTT against Abcg5 | 0.664
GGUUUGAAGUGUUGACAUUTT against Fam126a | -0.474
GGAUGUGUCGGGAAAUGCUTT against Frmd5 | -1.7
GCAGUAACUGUGUCAAAAUTT against Zan | 0.879

Sequence | z-score
CGAUGUUACUAUAGGAUCUTT against A730036I17Rik | 0.33
GCACUUUCCUUUAUUGUGUTT against Fam117a | -1.41
CCUACUUACUCCUGUAUAATT against Adam3 | 1.77
GGUAAUGUACCUAAUAUUGTT against Cnn1 | 0.307
GGACUCAAGACACCAGUUGTT against Rufy3 | -0.318
GGCCUUCUAUACUACAGACTT against Hdac1 | -1.23
GGUAUAUGGAACCAUGGGATT against Psmb9 | -0.565
GGAAGAAAGAAUUGAACUUTT against Add3 | 1.02
GGAAACAUCCAAGAAAAAUTT against Ap1s2 | -0.489
GCCGAUGUCAGUGGUUAAATT against Bmx | 0.198
CUUAGACCCAAUUCAAUUCTT against Zfp667 | -0.0845
GGUCUGUAUCCCACUUUUCTT against Dalrd3 | -2.15 (active)
GCAUAAGCCUAAAAAUUCUTT against Ptprd | 0.43
CCAGUCCUUGAAAAGAGCUTT against Olfr128 | -2.35 (active)
CCUCUUUGGGACUAUAGACTT against Olfr1357 | -0.378
GCGAUUGGCAGAUUGCUACTT against Tmem47 | 1.01
GGGAACAGUAUCUGAUUCATT against Polg | 2.35 (active)
CCUUUCCUAACUUGAUCACTT against Cbr2 | 0.443
CGUGCAGUGUGCUUCACAATT against Smarcad1 | -1.89
CGACCAAAAUCAAAACAGCTT against Defb12 | -0.093
GGGCCAAGUUCCGAAAGAATT against Dmbx1 | -0.443
GGUACCAGGUAUCUUCAUUTT against Pard6g | 2.95 (active)
GCACCAUGAAUUCUAUUGCTT against Kcnmb1 | -0.24
